From PubChem BioAssay (EPA / NIEHS)
The source made the active and inactive calls. How the source made its calls: active means hit-call score of the fitted dose curve at least 0.9, where 1 is the maximum; inactive means score below 0.9.

Tests used:
Details in all cases: mRNA level, 48 h; actives raise or lower the signal
CYP3A5 (gene 1577) = assay: LTEA_HepaRG_CYP3A5: Life Technologies and Expression Analysis (LTEA) Assay for CYP3A5 using HepaRG (AID 2283493)
Outline: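 mRNA levels were quantified by qRT-PCR on Fluidigm arrays and normalized to three housekeeping genes. Differentiated HepaRG cells received 48 h exposure (top 100 uM, half-log steps, 0.5% DMSO vehicle, duplicate); bidirectional fitting versus DMSO.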

[1] = read-out: Fatty Acid-Binding Protein 1 (FABP1), FABP1 (gene 2168); assay: LTEA_HepaRG_FABP1: Life Technologies and Expression Analysis (LTEA) Assay for Fatty Acid-Binding Protein 1 (FABP1) using HepaRG (AID 2283494)
Outline: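 Values reflect bidirectional concentration-response fitting of FABP1 mRNA change against 0.5% DMSO controls. Human HepaRG cultures received eight half-log doses (top 100 uM) for 48 h; expression quantified by TaqMan qRT-PCR with housekeeping-gene normalization.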

[2] = read-out: Cytochrome P450 4A22 (Homo sapiens) (UniProt Q5TCH4); assay: LTEA_HepaRG_CYP4A22: Life Technologies and Expression Analysis (LTEA) Assay for Cytochrome P450 4A22 (CYP4A22) using HepaRG (AID 2283495)
Outline: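 qRT-PCR of CYP4A22 mRNA (Fluidigm TaqMan, normalized to three housekeeping genes) after 48 h chemical exposure of HepaRG cells; 8-point half-log series, top 100 uM, 0.5% DMSO vehicle. Bidirectional curve fitting vs DMSO baseline.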

[3] = read-out: Cytochrome P450 7A1 (Homo sapiens) (UniProt P22680); assay: LTEA_HepaRG_CYP7A1: Life Technologies and Expression Analysis (LTEA) Assay for Cytochrome P450 7A1 (CYP7A1) using HepaRG (AID 2283496)
Outline: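 HepaRG, 48 h exposure, 8-pt half-log series from 100 uM, 0.5% DMSO vehicle, duplicates. Readout: TaqMan qRT-PCR mRNA vs three housekeeping genes; bidirectional curve fit against DMSO baseline.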

[4] = read-out: Glutathione S-Transferase (GSTA2), GSTA2 (gene 2939); assay: LTEA_HepaRG_GSTA2: Life Technologies and Expression Analysis (LTEA) Assay for Glutathione S-Transferase (GSTA2) using HepaRG (AID 2283497)
Outline: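 Oxidative-stress marker GSTA2 is quantified by TaqMan qRT-PCR in HepaRG cultures treated 48 h across an eight-point range to 100 uM. Expression is normalized to endogenous controls and compared with 0.5% DMSO vehicle.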

[5] = read-out: Glutamate-cysteine ligase catalytic (GCLC), GCLC (gene 2729); assay: LTEA_HepaRG_GCLC: Life Technologies and Expression Analysis (LTEA) Assay for Glutamate-cysteine ligase catalytic (GCLC) using HepaRG (AID 2283498)
Outline: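 Oxidative-stress marker GCLC is measured as mRNA change in human HepaRG liver cells after 48 h chemical treatment in 0.5% DMSO, eight concentrations from 100 uM. Activity is fitted bidirectionally against vehicle.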

[6] = read-out: growth arrest and DNA damage 45 (GADD45G), GADD45G (gene 10912); assay: LTEA_HepaRG_GADD45G: Life Technologies and Expression Analysis (LTEA) Assay for growth arrest and DNA damage 45 (GADD45G) using HepaRG (AID 2283499)
Outline: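 Differentiated human HepaRG cells in serum-free induction medium were exposed for 48 h to 8 half-log concentrations up to 100 uM in 0.5% DMSO, in duplicate. GADD45G mRNA was measured by TaqMan qRT-PCR, normalised to ACTB, GAPDH and POLR2A, and fitted bidirectionally against DMSO.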

[7] = read-out: Glutathione S-transferase M3 (GSTM3), GSTM3 (gene 2947); assay: LTEA_HepaRG_GSTM3: Life Technologies and Expression Analysis (LTEA) Assay for Glutathione S-transferase M3 (GSTM3) using HepaRG (AID 2283501)
Outline: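 Differentiated HepaRG cells in serum-free induction medium were exposed in duplicate for 48 h to 8 half-log concentrations up to 100 uM in 0.5% DMSO. GSTM3 mRNA was measured by TaqMan qRT-PCR, normalized to ACTB/GAPDH/POLR2A, and fitted bidirectionally versus DMSO.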

[8] = read-out: Heat shock 70 kDa protein 1 (HSPA1A), gene 3303; assay: LTEA_HepaRG_HSPA1A: Life Technologies and Expression Analysis (LTEA) Assay for Heat shock 70 kDa protein 1 (HSPA1A) using HepaRG (AID 2283502)
Outline: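 HSPA1A expression measured by qRT-PCR with ACTB/GAPDH/POLR2A normalization; curves fitted in both directions relative to DMSO vehicle. Exposure: 48 h in HepaRG cells, duplicate 8-point half-log series from 100 uM, 0.5% DMSO, serum-free induction medium.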

[9] = read-out: Hypoxia-inducible factor 1-alpha (Homo sapiens) (UniProt Q16665); assay: LTEA_HepaRG_HIF1A: Life Technologies and Expression Analysis (LTEA) Assay for Hypoxia-inducible factor 1 (HIF1A) Trancription factor using HepaRG (AID 2283503)
Outline: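 HIF1A transcript level read by qRT-PCR (ACTB, GAPDH, POLR2A normalization) after 48 h chemical exposure of HepaRG cultures. Eight half-log concentrations, top 100 uM, 0.5% DMSO vehicle, duplicates; bidirectional curve fit against DMSO baseline.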

[10] = read-out: 3-Hydroxy-3-Methylglutaryl-CoA Synthase 2 (HMGCS2), HMGCS2 (gene 3158); assay: LTEA_HepaRG_HMGCS2: Life Technologies and Expression Analysis (LTEA) Assay for 3-Hydroxy-3-Methylglutaryl-CoA Synthase 2 (HMGCS2) using HepaRG (AID 2283504)
Outline: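 Differentiated human HepaRG cells were exposed in duplicate for 48 h in serum-free induction medium to eight concentrations (top 100 uM, half-log steps, 0.5% DMSO). HMGCS2 mRNA was quantified by TaqMan qRT-PCR, normalised to ACTB, GAPDH and POLR2A, then fitted bidirectionally against DMSO.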

HGF (gene 3082) = assay: LTEA_HepaRG_HGF: Life Technologies and Expression Analysis (LTEA) Assay for Hepatocyte Growth Facto (HGF) using HepaRG (AID 2283505)
Outline: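 Differentiated human HepaRG cells in serum-free induction medium were exposed in duplicate for 48 h to eight concentrations (top 100 uM, half-log steps, 0.5% DMSO). HGF mRNA was quantified by qRT-PCR, normalized to ACTB, GAPDH and POLR2A.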

[11] = read-out: Insulin Like Growth Factor 1 (IGF1), IGF1 (gene 3479); assay: LTEA_HepaRG_IGF1: Life Technologies and Expression Analysis (LTEA) Assay for Insulin Like Growth Factor 1 (IGF1) using HepaRG (AID 2283506)
Outline: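 Expression measured by TaqMan qRT-PCR on a Fluidigm array, with three housekeeping genes for normalisation, after 48 h treatment of HepaRG cells. Top concentration 100 uM with half-log steps, 0.5% DMSO vehicle, bidirectional fit.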

[12] = read-out: Intercellular Adhesion Molecule 1 (ICAM1), ICAM1 (gene 3383); assay: LTEA_HepaRG_ICAM1: Life Technologies and Expression Analysis (LTEA) Assay for Intercellular Adhesion Molecule 1 (ICAM1) using HepaRG (AID 2283507)
Outline: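 Differentiated HepaRG cells in serum-free induction medium were exposed in duplicate for 48 h to eight half-log concentrations up to 100 uM in 0.5% DMSO. Transcript levels were measured by qRT-PCR normalized to ACTB, GAPDH and POLR2A; bidirectional fits relative to DMSO.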

[13] = read-out: Interleukin 6 (IL6), IL6 (gene 3569); assay: LTEA_HepaRG_IL6: Life Technologies and Expression Analysis (LTEA) Assay for Interleukin 6 (IL6) using HepaRG (AID 2283509)
Outline: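 Changes in IL6 mRNA, up or down relative to 0.5% DMSO controls, were derived from concentration-response curves in human HepaRG cells treated for 48 h at up to 100 uM, with ACTB, GAPDH and POLR2A as normalizers.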

[14] = read-out: Interleukin 6 Receptor (IL6R), IL6R (gene 3570); assay: LTEA_HepaRG_IL6R: Life Technologies and Expression Analysis (LTEA) Assay for Interleukin 6 Receptor (IL6R) using HepaRG (AID 2283510)
Outline: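 IL6R transcript level by qRT-PCR after 48 h chemical exposure (8-point, half-log, max 100 uM, 0.5% DMSO vehicle) of HepaRG cells in serum-free induction medium. Normalized to three housekeeping genes; curves fitted in both directions relative to DMSO.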

[15] = read-out: Potassium channel subfamily K member 1 (KCNK1), KCNK1 (gene 3775); assay: LTEA_HepaRG_KCNK1: Life Technologies and Expression Analysis (LTEA) Assay for Potassium channel subfamily K member 1 (KCNK1) using HepaRG (AID 2283511)
Outline: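 Human HepaRG cultures receive test chemicals for 48 h in 0.5% DMSO, top concentration 100 uM with half-log dilutions. Induction or suppression of KCNK1 mRNA relative to DMSO is derived by bidirectional fitting of qRT-PCR data.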

[16] = read-out: Keratin 19 (KRT19), KRT19 (gene 3880); assay: LTEA_HepaRG_KRT19: Life Technologies and Expression Analysis (LTEA) Assay for Keratin 19 (KRT19) using HepaRG (AID 2283512)
Outline: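 Differentiated human HepaRG cells, plated 48 h, were exposed in duplicate for 48 h in serum-free induction medium to eight half-log concentrations up to 100 uM in 0.5% DMSO. KRT19 mRNA was quantified by qRT-PCR, normalized to ACTB, GAPDH and POLR2A, and fitted bidirectionally versus DMSO.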

[17] = read-out: JUN Transcription Factor, JUN (gene 3725); assay: LTEA_HepaRG_JUN: Life Technologies and Expression Analysis (LTEA) Assay for JUN Transcription Factor using HepaRG (AID 2283513)
Outline: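 mRNA measured by TaqMan qRT-PCR after 48 h chemical exposure of HepaRG cultures; normalization to three housekeeping genes. Duplicate eight-point half-log curves from 100 uM in 0.5% DMSO; gain or loss fitted against DMSO baseline.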

[18] = read-out: Insulin-like growth factor-binding protein 1 (IGFBP1), IGFBP1 (gene 3484); assay: LTEA_HepaRG_IGFBP1: Life Technologies and Expression Analysis (LTEA) Assay for Insulin-like growth factor-binding protein 1 (IGFBP1) using HepaRG (AID 2283508)
Outline: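 Differentiated human HepaRG cells in serum-free induction medium were exposed in duplicate for 48 h to eight concentrations, top 100 uM with half-log dilutions, in 0.5% DMSO. Transcript levels came from qRT-PCR normalised to ACTB, GAPDH and POLR2A, fitted bidirectionally against DMSO.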

Chain of Hypoxia-inducible factor 1-alpha (Homo sapiens) (Q16665 whole entry, looked up): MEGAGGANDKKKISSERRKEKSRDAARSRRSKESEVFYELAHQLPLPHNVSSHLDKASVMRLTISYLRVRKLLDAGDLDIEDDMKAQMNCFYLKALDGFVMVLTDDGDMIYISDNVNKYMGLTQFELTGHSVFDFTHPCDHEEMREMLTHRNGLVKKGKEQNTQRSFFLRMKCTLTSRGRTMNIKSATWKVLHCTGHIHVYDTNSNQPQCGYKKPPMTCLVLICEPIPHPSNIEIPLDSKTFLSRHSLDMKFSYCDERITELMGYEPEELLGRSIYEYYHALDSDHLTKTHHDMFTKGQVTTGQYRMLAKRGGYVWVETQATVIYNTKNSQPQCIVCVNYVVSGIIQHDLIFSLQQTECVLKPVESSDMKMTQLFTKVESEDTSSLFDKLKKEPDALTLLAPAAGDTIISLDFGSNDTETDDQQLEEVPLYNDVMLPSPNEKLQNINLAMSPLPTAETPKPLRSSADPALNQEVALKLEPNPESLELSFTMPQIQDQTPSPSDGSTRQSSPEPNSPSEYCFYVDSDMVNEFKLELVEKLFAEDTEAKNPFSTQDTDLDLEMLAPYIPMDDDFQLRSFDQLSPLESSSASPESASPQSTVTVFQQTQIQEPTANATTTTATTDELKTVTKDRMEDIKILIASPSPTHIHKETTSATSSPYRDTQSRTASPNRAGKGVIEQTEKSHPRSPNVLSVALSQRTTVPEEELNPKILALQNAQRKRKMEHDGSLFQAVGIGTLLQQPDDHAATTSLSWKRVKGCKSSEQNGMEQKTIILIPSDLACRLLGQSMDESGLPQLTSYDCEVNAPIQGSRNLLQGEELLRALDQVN

Q: With `CC(C)(C)CC(C)(C)c1ccc(O)cc1` as the compound, how does the outcome (CYP3A5 (gene 1577)) read?
A: inactive

Q: What about the outcome [1] of the same compound?
A: inactive

Q: What about the AC50 [2] of the same compound?
A: 50 µM (active)

Q: And the outcome [3]?
A: inactive

Q: And the outcome [4]?
A: inactive

Q: And the outcome [5]?
A: inactive

Q: And the outcome [6]?
A: inactive

Q: What about the outcome [7] of the same compound?
A: inactive

Q: And the outcome [8]?
A: inactive

Q: What about the outcome [9] of the same compound?
A: inactive

Q: What about the outcome [10] of the same compound?
A: inactive

Q: And the outcome (HGF (gene 3082))?
A: inactive

Q: And the outcome [11]?
A: inactive

Q: What about the outcome [12] of the same compound?
A: inactive

Q: And the outcome [13]?
A: inactive

Q: What about the outcome [14] of the same compound?
A: inactive

Q: And the outcome [15]?
A: inactive

Q: And the AC50 [16]?
A: 25.9 µM (active)

Q: What about the outcome [17] of the same compound?
A: inactive

Q: How did the outcome (CYP3A5 (gene 1577)) turn out when `ClCC(Cl)CCl` was run?
A: inactive

Q: And the outcome [1]?
A: inactive

Q: And the outcome [2]?
A: inactive

Q: What about the outcome [3] of the same compound?
A: inactive

Q: What about the outcome [4] of the same compound?
A: inactive

Q: What about the outcome [5] of the same compound?
A: inactive

Q: And the outcome [6]?
A: inactive

Q: What about the outcome [7] of the same compound?
A: inactive

Q: And the outcome [8]?
A: inactive

Q: What about the outcome [9] of the same compound?
A: inactive

Q: What about the outcome [10] of the same compound?
A: inactive

Q: And the outcome (HGF (gene 3082))?
A: inactive

Q: What about the outcome [11] of the same compound?
A: inactive

Q: And the outcome [12]?
A: inactive

Q: What about the outcome [18] of the same compound?
A: inactive

Q: What about the outcome [13] of the same compound?
A: inactive

Q: What about the outcome [14] of the same compound?
A: inactive

Q: And the outcome [15]?
A: inactive

Q: And the outcome [16]?
A: inactive

Q: And the outcome [17]?
A: inactive
